D2 PAM-1 – positively modulates the human D2 dopamine receptor allosterically. 0.34% of 340,000 active. AID 485347. HEK293 T-REx D2, calcium flux, EC20 dopamine potentiation. potentiation, % at 10 µM. P14416;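 active = potentiation over 3 SD above the plate norm, cut at about 30% in these data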; also: 0% is about no effect
Target sequence (P14416 whole entry, looked up): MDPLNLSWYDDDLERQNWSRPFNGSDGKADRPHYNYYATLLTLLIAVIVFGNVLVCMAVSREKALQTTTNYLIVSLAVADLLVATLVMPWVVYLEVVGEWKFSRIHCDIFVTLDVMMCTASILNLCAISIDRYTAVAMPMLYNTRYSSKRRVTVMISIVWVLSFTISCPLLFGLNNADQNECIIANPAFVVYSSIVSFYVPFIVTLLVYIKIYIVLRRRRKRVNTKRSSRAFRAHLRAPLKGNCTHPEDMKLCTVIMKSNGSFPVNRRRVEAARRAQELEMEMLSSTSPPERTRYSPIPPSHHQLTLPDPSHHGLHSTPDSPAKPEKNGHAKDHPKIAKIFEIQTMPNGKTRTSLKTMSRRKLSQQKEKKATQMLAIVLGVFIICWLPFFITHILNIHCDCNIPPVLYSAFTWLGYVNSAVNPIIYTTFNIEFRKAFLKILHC
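Calcium flux readout, no-wash dye, 1 read/s. Inducible HEK293 Trex D2 line, overnight 30 C. Compound alone 180 s (agonist flags), then EC20 dopamine, another 180 s to score potentiation.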
D2 PAM-2 – positive allosteric modulators of human D2 dopamine receptor; potentiation, % (no concentration beside the values); 0.23% of 360,000 active; DiscoveRx D2 beta-arrestin cells, luminescence, 90 min; 100% = 57 uM dopamine signal; AID 624464; in the data active = potentiation above about 50%
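PathHunter beta-arrestin assay in DiscoveRx D2 cells. Compounds were added with an EC20 of dopamine (50 nM final) for 90 min at 37 deg C. Luminescence was read 1 h after detection reagent, with 57 uM dopamine as the EC100 control.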
D2 ag-1 – human D2 receptor agonism in beta-arrestin assay; P14416; activation, % (no concentration beside the values); DiscoveRx PathHunter D2 beta-arrestin, luminescence, 90 min; 100% = 57 uM dopamine signal; 0.084% of 360,000 active; in the data active = activation above about 40%
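Agonist mode: compounds alone added to overnight-plated D2 PathHunter cells for 90 min at 37 C, with 57 uM final dopamine (EC100) defining full response. Beta-arrestin recruitment detected by chemiluminescent reagent, read after 1 h at ambient temperature.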
D2 ag-2 – activates the human D2 dopamine receptor. P14416. AID 485358. 0.53% of 340,000 active. HEK293 T-REx D2 cells, calcium flux agonist mode. activation, % at 2 µM;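 active = activation over 3 SD above normal in the single-dose calcium agonist read, cut at about 30% in these data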; also: 0% is about no effect
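Tetracycline-induced HEK293 Trex cells with D2 receptor force-coupled to calcium signaling, plated overnight at 30 C and loaded with no-wash calcium dye. Calcium flux read kinetically for 180 s after compound addition; responses flag agonists.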
D2 antag – antagonizes the human D2 dopamine receptor | P14416 | HEK293 TREx D2 cells, calcium flux, dopamine EC80 | inhibition, % at 10 µM | 2% of 340,000 active; in the data active = inhibition above about 30%; inactive = below that, where a call was filed; also: 0% is about no effect
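Cells plated overnight at 30 C with tetracycline; no-wash calcium dye, 30–90 min RT; 10 s baseline; compound pinned; 180 s read; EC80 dopamine added; another 180 s read.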
Starred values were filed as active, the others as inactive; ? = inconclusive; . = no result given. Compounds with a hit are over-represented: about 2.4% of the library has one in this group of screens.

SMILES	D2 PAM-1	D2 PAM-2	D2 ag-1	D2 ag-2	D2 antag
COC(=O)c1c(NC(=O)c2cc(=O)c3ccc(C)c(C)c3o2)sc2c1CCCC2	12	.	.	0	.
CC(NC(=O)Cn1ccc2cc(S(=O)(=O)N3CCCCCC3)ccc21)c1ccccc1 (configuration not stated)	-3	.	.	-1	.
Cc1nc(-c2ccccc2)sc1-c1n[nH]c(=S)n1C	41*	-17	2	1	-5
COc1ccc(NC(=O)CC2SC(N3CCOCC3)=NC2=O)cc1OC (configuration not stated)	-22	-3	2	1	73*
Cc1ccc(C(=O)Nc2c(C(=O)N3CCOCC3)cnn2-c2ccccc2)cc1	33*	-8	-3	-1	-31
CC12CCC3C(CCC4CC(O)CCC43C)C1CC(O)C2 (configuration not stated)	.	2	-2	.	.
COc1ccc(OC)c(CN2CCCC(C(=O)c3ccccc3SC)C2)c1 (configuration not stated)	-18	-20	-4	0	51*
Cc1cccc(C)c1NC(=S)N(C)CCc1ccccn1	0	-11	-7	0	-22
COc1ccccc1CNC(=O)C1CCC(CNS(=O)(=O)c2ccc3c(c2)CCCC(=O)N3)CC1 (configuration not stated)	-5	.	.	-1	.
N#Cc1c(C(F)(F)F)cc(-c2ccccc2Cl)[nH]c1=O	2	5	2	1	44*
O=C(Nc1ccccc1C(=O)NC1CCCCC1)c1ccccc1	11	-1	-1	-1	-8
O=S(=O)(NCc1ccccc1)c1ccc(S(=O)(=O)N2CCCCC2)cc1	-4	0	-2	0	5
CC1(C)CC(=O)C(=Cc2cn(-c3ccccc3)nc2-c2ccc(Cl)cc2)C(=O)C1	5	-7	-2	0	32*
O=C(NCCc1ccccc1)c1ccc(CSc2nc3cccnc3n2Cc2ccccc2)cc1	0	.	.	0	.
Cc1nnc(N2C(=O)c3cccc4c([N+](=O)[O-])ccc(c34)C2=O)s1	-2	62*	4	2	-5
Clc1ccc(OCCN2CCCCC2)c(Cl)c1	-21	-27	-2	0	72*
CC(=O)c1ccc(NC(=O)NCCc2c[nH]c3ccccc23)cc1	3	.	.	-1	.
CCCCn1cc(S(=O)(=O)c2ccc(C)c(C)c2)c(=O)c2cc(F)c(N(CC)CC)cc21	-4	.	.	-1	.
CCS(=O)(=O)c1ccc2oc(Nc3ccc(OC)cc3)nc2c1	-3	4	-4	-1	34*
Cc1cc(NS(=O)(=O)c2ccccc2)c(C)c(Cl)c1O	-3	61*	10	0	0
CCn1ccc2cc(S(=O)(=O)N3CCC(C(=O)NCCOC)CC3)ccc21	.	.	.	0	.
COc1cc2c(c(O)c1OC)C(=O)C(OC)CCC2 (configuration not stated)	-8	6	-2	1	32*
CCOC(=O)N1CCN(C(=O)CN2C(=O)COc3ccc(C)cc32)CC1	-6	-7	1	-1	37*
Cc1ccc(NC(=O)CN2C(=O)CCc3ccccc32)cc1C	0	.	.	-1	.
O=C(Nc1nnc(SCC(=O)N2CCCCC2)s1)C1CCCCC1	37*	5	-3	0	7
SMILES	D2 PAM-1	D2 PAM-2	D2 ag-1	D2 ag-2	D2 antag
CNC(=O)Cn1nc(-c2ccc(C)c(S(=O)(=O)N(C)C)c2)c2ccccc2c1=O	38*	-7	-2	-1	-6
Cc1c(OCC(=O)N[C@@H](Cc2ccccc2)C(=O)O)ccc2c3c(c(=O)oc12)CCC3	4	4	3	-1	10
Cc1nc(-n2nnc3ccccc32)c2c3c(sc2n1)CCCC3	-6	-4	-1	-1	-15
Cc1ccc(S(=O)(=O)c2nnn3c2nc(NC2CCN(Cc4ccccc4)CC2)c2ccccc23)cc1C	37*	-19	-3	0	12
O=C(NCCc1ccccc1)c1ccc2c(c1)CCN2S(=O)(=O)c1ccccc1	-11	.	.	0	.
COc1ccc(Cl)cc1Nc1nc(C)cc(=O)[nH]1	-28	-33	2	0	74*
CCC1=C(OC(=O)N(CC)CC)N2C(=O)OC(=NCCOC)[C@]2(Cc2ccccc2)[C@H]2C1=CC[C@H]1C(=O)NC(=O)[C@H]12	-1	-9	1	1	52*
CC(=O)N1c2ccc(S(=O)(=O)NCc3ccc(Cl)cc3)cc2CC1C (configuration not stated)	12	.	.	0	.
CC(C)NCC(O)c1ccc(O)c(O)c1 (configuration not stated)	33*	-2	-1	5	17
COc1cccc(NC(=S)N2CCN(c3ccccn3)CC2)c1	-9	4	?	32*	-8
Cc1ccc(-c2nc(C)c(CCNS(=O)(=O)c3ccccc3F)s2)cc1	11	.	.	0	.
CC(C)CCNC(=O)Nc1ccc2c(c1)N(Cc1ccccc1)C(=O)c1ccccc1S2	2	.	.	0	.
Nc1c(C(=O)c2ccc(Br)s2)oc2ccccc12	-9	-6	-4	0	45*
Cc1ccc(S(=O)(=O)Oc2ccccc2N2C(=O)C3CC=CCC3C2=O)cc1 (configuration not stated)	-2	6	-1	1	40*
Brc1ccc(C2Nc3cccc4cccc(c34)N2)o1	4	61*	8	0	-8
O=[N+]([O-])c1ccc(OCCCCN2CCc3ccccc3C2)cc1	-31	-22	5	-1	62*
Cc1c(Cl)c(C(F)(F)F)nn1CC(=O)NCc1ccco1	.	-8	0	2	40*
Cc1ccc(C(=O)NC(=S)N2CCN(c3ccc([N+](=O)[O-])cc3)CC2)cc1	6	-16	3	0	7
CCN1CCN(C2=C(NS(=O)(=O)c3ccc(NC(C)=O)cc3)C(=O)c3ccccc3C2=O)CC1	-2	-17	11	0	4
CCOc1ccc(CCNC(=O)c2cn(CC)c3ccc(S(=O)(=O)N4CCCCCC4)cc3c2=O)cc1OCC	3	.	.	-1	.
COc1cc(C)ccc1OCCSc1nc2ccc(NC(C)=O)cc2s1	8	.	.	-1	.

Assay outcomes as filed in PubChem.
